Measurements reported in PubChem BioAssay (NCATS).
Results filed as inconclusive are left out. Active and inactive are the calls of the source. The call rests on the fitted dose curve; in most records, active means well fitted curve in the direction sought with a large enough effect; inconclusive means small, poorly fitted or top-dose-only effect, or another doubt; inactive means no such curve, though single readings can be large; an effect the other way counts as inactive or inconclusive.

Experiments:
[1] = COV-362 Cancer Cell Toxicity qHTS against the NCATS CANVASS Library (AID 1347352)
Method in brief: (§1)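 Using an ATP-based luminescent reagent after three days of treatment, toxicity is scored across an eleven-concentration range in wells holding 1000 cells each.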

[2] = A2780 Cisplatin Sensitive Ovarian Cancer Cell Toxicity qHTS against the NCATS CANVASS Library (AID 1347353); details: outcome: dose series up to 46.1 µM; further: nearly all actives have a fitted effect of over 60% in size
Method in brief: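 Quantitative HTS format: eleven compound concentrations applied to pre-seeded cells, 72 h incubation at 37 °C, then ATP detection by luminescence.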

[3] = UWB1.289-WTBRCA1 Cancer Cell Toxicity qHTS against the NCATS CANVASS Library (AID 1347354); details: outcome: dose series up to 38.3 µM
Method in brief: as §1

[4] = HPAF-II 24hr Apoptosis Induction qHTS against the NCATS CANVASS Library (AID 1347356)
Method in brief: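 Using an 11-point qHTS format, HPAF-II cells in DMEM/10% FBS received compounds for 24 h; doxorubicin titration as control. Caspase-3/7 activity quantified by DEVD-luciferase luminescence.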

[5] = HEK293 18hr Apoptosis Induction qHTS against the NCATS CANVASS Library (AID 1347357)
Method in brief: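 Cells seeded at 500/well in DMEM + 10% FBS. Compounds pinned, 11 concentrations. 18 h, 37 degrees C/5% CO2. Caspase-Glo 3/7 added, 15 min RT dark, luminescence read.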

[6] = HPAF-II 12hr Apoptosis Induction qHTS against the NCATS CANVASS Library (AID 1347358)
Method in brief: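 Twelve-hour compound exposure of HPAF-II cells in DMEM with 10% FBS, then luminescent Caspase-Glo 3/7 detection after 15 min at room temperature; doxorubicin control.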

[7] = HEK293 24hr Apoptosis Induction qHTS against the NCATS CANVASS Library (AID 1347359)
Method in brief: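 HEK293 cells, 500 per well, exposed to an 11-point compound series for 24 hours at 37 degrees C. Caspase 3/7 activity read by Caspase-Glo luminescence (DEVD substrate) after 15 min at room temperature.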

[8] = HPAF-II 18hr Apoptosis Induction qHTS against the NCATS CANVASS Library (AID 1347360)
Method in brief: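 Seed HPAF-II cells at 500/well in DMEM + 10% FBS, pin-transfer compounds, incubate 18 hours at 37 degrees C/5% CO2, add Caspase-Glo 3/7 reagent, wait 15 min, read luminescence.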

[9] = HEK293 12hr Apoptosis Induction qHTS against the NCATS CANVASS Library (AID 1347361)
Method in brief: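 Cells are seeded, dosed with an 11-point compound series and incubated 12 hours. Caspase-3/7 activity is detected by luminescent DEVD-substrate reagent after 15 minutes at room temperature.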

[10] = target: Luciferin 4-monooxygenase (Photinus pyralis) (UniProt P08659); assay: Firefly luciferase counterscreen qHTS: Assay Interference Panel against the NCATS CANVASS Library (AID 1347363)
Method in brief: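 Purified P. pyralis luciferase (0.04 ug/mL, 4x reagent) added to Tris-acetate buffer with 0.013 mM D-luciferin, 0.013 mM ATP and 13.3 mM Mg-acetate; compounds preincubated 15 min, then luminescence read after 5 min, RT.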

[11] = KB-8-5-11 Cancer Cell Toxicity qHTS against the NCATS CANVASS Library (AID 1347364); further: nearly all actives have a fitted effect of over 75% in size
Method in brief: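 Luminescent ATP signal (CellTiter-Glo, 10 min at room temperature) measured cell survival of KB-8-5-11 after 72 hr compound treatment. For confirmation, the cells were also grown with 1uM tariquidar.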

[12] = SDT Cancer Cell Toxicity qHTS against the NCATS CANVASS Library (AID 1347365);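 further: SDT canine glioma cells 500 per well in 1536 well plates; nearly all actives have a fitted effect of over 60% in size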
Method in brief: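 Canine SDT glioma cell toxicity was scored by ATP-dependent luminescence after a 72 hr incubation with an 11-point compound series.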

[13] = KB-3-1 Cancer Cell Toxicity qHTS against the NCATS CANVASS Library (AID 1347366); details: outcome: dose series up to 46.1 µM; further: nearly all actives have a fitted effect of over 75% in size
Method in brief: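 Luminescence from CellTiter-Glo (10 min, room temperature) measured KB-3-1 viability after 72 hr compound exposure at 37C. Cells were seeded at 500/well and tested in an 11-point series.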

[14] = qHTS for ATAD5 Agonist screened against the NCATS CANVASS Library (AID 1347367);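 further: luciferase reporter driven by ATAD5 which rises upon DNA damage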
Method in brief: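 HEK293T-ATAD5 luc reporter; 2000 cells/well; 5hr settle; cpd 11-pt qHTS; 16hr 37C 5% CO2 dark; viability by CellTiter-Fluor (AFC fluorescence); then luciferase luminescence, 30min RT.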

[15] = G06 Cancer Cell Toxicity qHTS against the NCATS CANVASS Library (AID 1347368); further: nearly all actives have a fitted effect of over 60% in size
Method in brief: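 Quantitative HTS in G06 cells (dog glioma): 72 hr treatment, 11 concentrations, then ATP-based luminescent viability readout; bortezomib 0.1 nM–4.6 uM final as reference.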

[16] = qHTS for ATAD5 Antagonist screened against the NCATS CANVASS Library (AID 1347370);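 further: HEK293T cells carrying an ATAD5 luciferase reporter co-treated with 10 µM 5-fluorouridine; nearly all actives have a fitted effect of over 65% in size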
Method in brief: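 HEK293T-ATAD5 luc reporter, 2000 cells/well; 5hr attach; cpd + 10 uM 5-FUrd; 16hr 37C, 5% CO2. Readouts: CellTiter-Fluor fluorescence (1hr), then Amplite luciferase luminescence (30min RT).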

[17] = J3T Cancer Cell Toxicity qHTS against the NCATS CANVASS Library (AID 1347371); details: outcome: dose series up to 46.1 µM
Method in brief: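 ATP-based cytotoxicity in canine J3T cells: 72 hr exposure at 37C, 11-point titration, CellTiterGlo luminescent detection.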

[18] = HEK-293 Cancer Cell Toxicity qHTS against the NCATS CANVASS Library (AID 1347355); further: nearly all actives have a fitted effect of over 65% in size
Method in brief: as §1

[19] = MCF7 Cancer Cell Toxicity qHTS against the NCATS CANVASS Library (AID 1347369); details: MCF7 viability, ATP luminescence (CellTiter-Glo), 72 h; at 46 µM (top of the series)
Method in brief: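 Cells seeded at 500/well, then compound pinned. Plates incubated 72 hr at 37C, 5% CO2. CellTiterGlo added; luminescence read.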

[20] = test system: NAD(P)H diaphorase (Clostridium kluyveri); assay: Diaphorse counterscreen qHTS: Assay Interference Panel against the NCATS CANVASS Library (AID 1347362)
Method in brief: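 Clostridium kluyveri diaphorase in PBS + 0.01% Tween-20 preincubated 15 min with compounds. Resazurin and NADH then added for 5 min at room temperature in the dark; resorufin fluorescence read (ex 525, em 598).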

Measured: outcome

Sequence of Luciferin 4-monooxygenase (Photinus pyralis) (P08659 whole entry, looked up): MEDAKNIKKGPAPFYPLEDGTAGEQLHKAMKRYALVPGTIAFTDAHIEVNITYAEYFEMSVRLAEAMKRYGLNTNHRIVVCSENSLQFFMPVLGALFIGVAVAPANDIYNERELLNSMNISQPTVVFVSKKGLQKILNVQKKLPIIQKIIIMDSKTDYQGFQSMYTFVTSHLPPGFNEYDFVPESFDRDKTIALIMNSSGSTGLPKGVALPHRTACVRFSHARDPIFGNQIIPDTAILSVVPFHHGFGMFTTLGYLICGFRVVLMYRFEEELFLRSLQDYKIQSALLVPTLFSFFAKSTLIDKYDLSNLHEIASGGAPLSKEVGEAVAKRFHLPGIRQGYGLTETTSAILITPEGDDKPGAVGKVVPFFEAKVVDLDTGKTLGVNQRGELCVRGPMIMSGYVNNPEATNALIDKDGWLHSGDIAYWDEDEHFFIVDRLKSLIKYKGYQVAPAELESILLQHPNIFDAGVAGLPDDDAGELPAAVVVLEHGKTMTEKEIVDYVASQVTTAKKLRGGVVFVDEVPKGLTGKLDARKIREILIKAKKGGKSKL

O=C(O)C(O)Cc1ccc(O)c(O)c1 (stereo not given)
inactive: [1] | [2] | [3] | [4] | [5] | [6] | [7] | [8] | [9] | [10] | [11] | [12] | [13] | [14] | [15] | [16] | [17]

O=c1cc(-c2ccccc2)oc2cc(O)c(O)c(O)c12
inactive: [1] | [2] | [3] | [18] | [4] | [5] | [6] | [7] | [8] | [9] | [11] | [12] | [13] | [14] | [15] | [19] | [16] | [17]

COC(=O)[C@@H]1[C@H]2C[C@H]3c4[nH]c5ccccc5c4CCN3C[C@@H]2CC[C@@H]1O
inactive: [1] | [2] | [3] | [18] | [4] | [5] | [6] | [7] | [8] | [9] | [20] | [10] | [11] | [12] | [13] | [14] | [15] | [19] | [16] | [17]
